# How the values were obtained:
# Assay in all cases: DAPPL (digital affinity profiling via proximity ligation, sequencing); 10 mM Tris-HCl pH 7.5, 50 mM NaCl, 1 mM DTT, 4% glycerol, room temperature, 30 min; GST-TFs on glutathione beads, 16-mer random dsDNA library, 0.1% formaldehyde crosslink after washing; high values mean tight binding
# Settings in all cases: protein: recombinant; tags: N-terminal GST; dsDNA, one strand shown
# [1] = biological target: T1, ERF (Homo sapiens, UniProt P50548 1-548)
# T1 sequence: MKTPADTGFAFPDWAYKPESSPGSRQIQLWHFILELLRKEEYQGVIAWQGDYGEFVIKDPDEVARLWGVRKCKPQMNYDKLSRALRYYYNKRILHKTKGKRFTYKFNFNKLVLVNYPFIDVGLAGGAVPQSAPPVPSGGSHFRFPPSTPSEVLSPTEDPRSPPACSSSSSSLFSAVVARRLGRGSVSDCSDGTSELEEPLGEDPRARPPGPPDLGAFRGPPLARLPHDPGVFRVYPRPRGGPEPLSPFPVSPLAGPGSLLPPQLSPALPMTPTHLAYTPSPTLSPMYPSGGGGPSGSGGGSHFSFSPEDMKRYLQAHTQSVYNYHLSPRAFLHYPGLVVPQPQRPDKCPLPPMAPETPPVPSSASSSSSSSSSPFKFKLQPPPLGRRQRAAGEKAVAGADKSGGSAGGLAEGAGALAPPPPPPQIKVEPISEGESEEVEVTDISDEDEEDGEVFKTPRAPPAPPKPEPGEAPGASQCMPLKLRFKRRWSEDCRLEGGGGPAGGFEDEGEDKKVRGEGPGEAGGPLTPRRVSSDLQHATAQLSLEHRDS
# How it was run: (§1)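 After expression in yeast as GST fusions, human transcription factors were bound to glutathione beads, DNA-barcoded and mixed with a tag-only sample. The pools were incubated with 200 nmole of a 16-mer random double-stranded DNA library in Tris/NaCl/DTT/glycerol buffer (30 min, room temperature), washed and crosslinked with 0.1% formaldehyde. Proximity ligation with BsaI/T4 ligase ran for 1 h at 37 °C, before PCR amplification and sequencing on an Illumina NextSeq500. Binding signal is a hexamer's read frequency for a factor divided by its frequency for the tag-only sample.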
# [2] = biological target: T2, ETV3L (Homo sapiens, UniProt Q6ZN32 1-361)
# T2 sequence: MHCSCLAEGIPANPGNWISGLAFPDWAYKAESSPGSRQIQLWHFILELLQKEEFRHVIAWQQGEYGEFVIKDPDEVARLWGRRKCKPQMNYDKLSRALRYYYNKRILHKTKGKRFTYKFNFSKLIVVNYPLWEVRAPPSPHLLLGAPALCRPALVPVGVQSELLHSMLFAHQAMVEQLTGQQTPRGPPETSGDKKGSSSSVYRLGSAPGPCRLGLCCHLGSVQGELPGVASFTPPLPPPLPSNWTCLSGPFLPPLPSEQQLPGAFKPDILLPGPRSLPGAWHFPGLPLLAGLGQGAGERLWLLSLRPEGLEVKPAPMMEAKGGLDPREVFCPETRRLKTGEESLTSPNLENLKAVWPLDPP
# How it was run: as §1
# [3] = biological target: T3, ETS2 (Homo sapiens, UniProt P15036 1-469)
# T3 sequence: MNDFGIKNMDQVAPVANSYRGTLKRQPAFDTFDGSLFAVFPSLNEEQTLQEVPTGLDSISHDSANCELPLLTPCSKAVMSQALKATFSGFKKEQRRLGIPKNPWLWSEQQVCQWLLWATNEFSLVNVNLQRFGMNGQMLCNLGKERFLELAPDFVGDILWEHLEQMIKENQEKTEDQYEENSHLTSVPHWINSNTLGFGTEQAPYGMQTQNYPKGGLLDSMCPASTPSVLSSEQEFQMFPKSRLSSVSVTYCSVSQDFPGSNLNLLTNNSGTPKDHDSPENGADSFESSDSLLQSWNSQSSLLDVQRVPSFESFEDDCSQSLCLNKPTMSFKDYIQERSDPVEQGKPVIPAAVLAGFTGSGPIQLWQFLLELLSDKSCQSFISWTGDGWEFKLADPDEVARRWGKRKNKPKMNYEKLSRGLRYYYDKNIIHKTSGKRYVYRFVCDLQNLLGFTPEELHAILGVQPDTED
# How it was run: as §1
# [4] = biological target: T4, SPDEF (Homo sapiens, UniProt O95238 1-335)
# T4 sequence: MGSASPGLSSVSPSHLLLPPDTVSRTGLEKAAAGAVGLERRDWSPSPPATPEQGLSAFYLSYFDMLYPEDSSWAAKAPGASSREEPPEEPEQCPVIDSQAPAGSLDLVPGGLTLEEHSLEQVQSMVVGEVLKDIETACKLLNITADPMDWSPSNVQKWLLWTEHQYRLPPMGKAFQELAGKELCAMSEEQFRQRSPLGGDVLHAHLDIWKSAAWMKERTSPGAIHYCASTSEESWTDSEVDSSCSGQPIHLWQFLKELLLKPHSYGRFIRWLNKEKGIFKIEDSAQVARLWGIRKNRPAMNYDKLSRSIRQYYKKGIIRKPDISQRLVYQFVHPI
# How it was run: as §1
# [5] = biological target: T5, ETV7 (Homo sapiens, UniProt Q9Y603 1-341)
# T5 sequence: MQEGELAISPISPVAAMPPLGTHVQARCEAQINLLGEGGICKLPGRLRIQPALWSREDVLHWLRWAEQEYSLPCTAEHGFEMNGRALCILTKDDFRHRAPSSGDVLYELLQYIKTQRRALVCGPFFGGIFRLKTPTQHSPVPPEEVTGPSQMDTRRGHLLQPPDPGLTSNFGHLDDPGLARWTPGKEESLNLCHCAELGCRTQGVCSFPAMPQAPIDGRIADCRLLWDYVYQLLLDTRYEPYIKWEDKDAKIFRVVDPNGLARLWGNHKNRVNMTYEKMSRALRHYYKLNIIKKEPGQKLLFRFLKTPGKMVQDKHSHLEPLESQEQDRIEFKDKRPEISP
# How it was run: as §1
# [6] = biological target: T6, ELF5 (Homo sapiens, UniProt Q9UKW6-2 1-255)
# T6 sequence: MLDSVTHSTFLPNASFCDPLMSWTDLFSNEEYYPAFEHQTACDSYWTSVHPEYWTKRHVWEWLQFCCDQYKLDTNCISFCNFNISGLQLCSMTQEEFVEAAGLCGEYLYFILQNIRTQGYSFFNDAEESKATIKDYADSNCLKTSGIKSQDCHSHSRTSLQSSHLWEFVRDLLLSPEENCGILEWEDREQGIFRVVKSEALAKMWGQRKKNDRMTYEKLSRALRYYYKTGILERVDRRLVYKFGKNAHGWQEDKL
# How it was run: as §1
# [7] = biological target: T7, ETV3 (Homo sapiens, UniProt P41162-2 1-143)
# T7 sequence: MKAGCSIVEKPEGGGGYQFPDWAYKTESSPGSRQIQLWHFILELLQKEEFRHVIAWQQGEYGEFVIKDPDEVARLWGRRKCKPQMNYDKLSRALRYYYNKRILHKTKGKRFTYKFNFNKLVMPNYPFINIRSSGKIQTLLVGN
# How it was run: as §1
# [8] = biological target: ETV6 (Homo sapiens, UniProt P41212 1-452)
# Sequence of ETV6 (P41212 whole entry): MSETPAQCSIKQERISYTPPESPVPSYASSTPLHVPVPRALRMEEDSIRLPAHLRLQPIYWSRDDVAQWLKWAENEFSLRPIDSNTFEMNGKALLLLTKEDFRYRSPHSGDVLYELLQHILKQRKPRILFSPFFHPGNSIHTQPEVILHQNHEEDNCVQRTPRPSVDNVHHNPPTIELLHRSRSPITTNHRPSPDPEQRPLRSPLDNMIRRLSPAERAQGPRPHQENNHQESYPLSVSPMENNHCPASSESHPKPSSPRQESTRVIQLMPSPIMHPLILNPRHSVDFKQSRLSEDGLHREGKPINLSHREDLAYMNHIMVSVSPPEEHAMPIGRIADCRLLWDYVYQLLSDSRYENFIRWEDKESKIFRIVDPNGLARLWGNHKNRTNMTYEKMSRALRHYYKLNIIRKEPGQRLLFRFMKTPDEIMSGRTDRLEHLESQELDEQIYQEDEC
# How it was run: as §1
Sequence,binding signal [1],binding signal [2],binding signal [3],binding signal [4],binding signal [5],binding signal [6],binding signal [7],binding signal [8]
GCACTA,"1.19 fold enrichment (6-mer frequency, TF over GST control)","1.23 fold enrichment (6-mer frequency, TF over GST control)","1.21 fold enrichment (6-mer frequency, TF over GST control)","1.16 fold enrichment (6-mer frequency, TF over GST control)","1.2 fold enrichment (6-mer frequency, TF over GST control)","1.1 fold enrichment (6-mer frequency, TF over GST control)","1.22 fold enrichment (6-mer frequency, TF over GST control)","1.09 fold enrichment (6-mer frequency, TF over GST control)"
CTGCTG,"1.08 fold enrichment (6-mer frequency, TF over GST control)","1.3 fold enrichment (6-mer frequency, TF over GST control)","1.36 fold enrichment (6-mer frequency, TF over GST control)","1.26 fold enrichment (6-mer frequency, TF over GST control)","1.13 fold enrichment (6-mer frequency, TF over GST control)","1.27 fold enrichment (6-mer frequency, TF over GST control)","1.27 fold enrichment (6-mer frequency, TF over GST control)","1.22 fold enrichment (6-mer frequency, TF over GST control)"
TCCCTC,"1.46 fold enrichment (6-mer frequency, TF over GST control)","1.41 fold enrichment (6-mer frequency, TF over GST control)","1.49 fold enrichment (6-mer frequency, TF over GST control)","1.4 fold enrichment (6-mer frequency, TF over GST control)","1.4 fold enrichment (6-mer frequency, TF over GST control)","1.53 fold enrichment (6-mer frequency, TF over GST control)","1.49 fold enrichment (6-mer frequency, TF over GST control)","1.43 fold enrichment (6-mer frequency, TF over GST control)"
CTGGAT,"1.43 fold enrichment (6-mer frequency, TF over GST control)","1.5 fold enrichment (6-mer frequency, TF over GST control)","1.4 fold enrichment (6-mer frequency, TF over GST control)","1.42 fold enrichment (6-mer frequency, TF over GST control)","1.22 fold enrichment (6-mer frequency, TF over GST control)","1.3 fold enrichment (6-mer frequency, TF over GST control)","1.37 fold enrichment (6-mer frequency, TF over GST control)","1.21 fold enrichment (6-mer frequency, TF over GST control)"
AACCCG,"1.42 fold enrichment (6-mer frequency, TF over GST control)","1.34 fold enrichment (6-mer frequency, TF over GST control)","1.45 fold enrichment (6-mer frequency, TF over GST control)","1.63 fold enrichment (6-mer frequency, TF over GST control)","1.47 fold enrichment (6-mer frequency, TF over GST control)","1.52 fold enrichment (6-mer frequency, TF over GST control)","1.57 fold enrichment (6-mer frequency, TF over GST control)","1.5 fold enrichment (6-mer frequency, TF over GST control)"
TTGTAA,"1.36 fold enrichment (6-mer frequency, TF over GST control)","1.32 fold enrichment (6-mer frequency, TF over GST control)","1.23 fold enrichment (6-mer frequency, TF over GST control)","1.26 fold enrichment (6-mer frequency, TF over GST control)","1.27 fold enrichment (6-mer frequency, TF over GST control)","1.26 fold enrichment (6-mer frequency, TF over GST control)","1.3 fold enrichment (6-mer frequency, TF over GST control)","1.28 fold enrichment (6-mer frequency, TF over GST control)"
TATTCC,"1.49 fold enrichment (6-mer frequency, TF over GST control)","1.73 fold enrichment (6-mer frequency, TF over GST control)","1.58 fold enrichment (6-mer frequency, TF over GST control)","1.83 fold enrichment (6-mer frequency, TF over GST control)","1.66 fold enrichment (6-mer frequency, TF over GST control)","1.99 fold enrichment (6-mer frequency, TF over GST control)","1.64 fold enrichment (6-mer frequency, TF over GST control)","1.67 fold enrichment (6-mer frequency, TF over GST control)"

# — publication PMC7862700, “An all-to-all approach to the identification of sequence-specific readers for epigenetic DNA modifications on cytosine”
